# Assay results as given in article PMC12280212.
# Tests used:
# Assay in all cases: cross-linking mass spectrometry
# Actin, cytoplasmic 1 = Actin, cytoplasmic 1 (UniProt P60709)
# [1] = biological target: Elongation factor 1-alpha 2 (UniProt Q05639)
# Histone H2B type 1-N = Histone H2B type 1-N (UniProt Q99877)
# [2] = biological target: T1, LIM and SH3 domain protein 1 (UniProt Q14847)
# T1 sequence: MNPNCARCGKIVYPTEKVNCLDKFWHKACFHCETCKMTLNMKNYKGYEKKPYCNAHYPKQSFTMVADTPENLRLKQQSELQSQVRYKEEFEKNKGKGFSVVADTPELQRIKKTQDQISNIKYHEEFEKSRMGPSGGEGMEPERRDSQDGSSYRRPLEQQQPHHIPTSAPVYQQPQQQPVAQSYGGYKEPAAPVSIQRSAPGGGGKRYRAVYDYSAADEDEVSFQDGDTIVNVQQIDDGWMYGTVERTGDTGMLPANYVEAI
# [3] = biological target: Ubiquitin-ribosomal protein eS31 fusion protein (UniProt P62979)
# [4] = biological target: Large ribosomal subunit protein uL4 (UniProt P36578)
# Vimentin = Vimentin (UniProt P08670)
# [5] = biological target: Large ribosomal subunit protein eL31 (UniProt P62899)
# Peptidyl-prolyl cis-trans isomerase A, P62937, sequence (P62937 whole entry): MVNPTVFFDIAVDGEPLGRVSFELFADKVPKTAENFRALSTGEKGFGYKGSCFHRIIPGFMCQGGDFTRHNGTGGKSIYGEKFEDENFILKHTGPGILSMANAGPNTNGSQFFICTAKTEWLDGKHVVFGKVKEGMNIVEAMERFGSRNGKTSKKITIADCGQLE
substance,measurement,setting,value
"Elongation factor 2, P13639",listed as a hit,"Actin, cytoplasmic 1",yes
"Actin, cytoplasmic 1, P60709",listed as a hit,[1],yes
same,listed as a hit,Histone H2B type 1-N,yes
same,listed as a hit,[2],yes
same,listed as a hit,[3],yes
"Large ribosomal subunit protein uL6, P32969",listed as a hit,[4],yes
"Protein S100-A6, P06703",listed as a hit,Vimentin,yes
"Peptidyl-prolyl cis-trans isomerase A, P62937",listed as a hit,Histone H2B type 1-N,yes
"Large ribosomal subunit protein uL29, P42766",listed as a hit,[5],yes
